Test results reported in PubChem BioAssay AID1628 (Sanford-Burnham Center for Chemical Genomics, 2009).
Among all 190,000 compounds or so, about 930 (0.49%) were called active.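 How the source made its calls: active means z-score of insulin promoter reporter brightness in nuclei below -3 at 5 µM, with at least 500 cells counted; inconclusive means wells with under 500 cells, flagged as toxic or sparse; inactive means the rest.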 Some of the results follow. Potency and affinity values are given separately.

Assay: insulin promoter down-regulators in MIN6 cells, imaging, high-content screening, mouse beta cells (AID 1628)
Conditions: MIN6 insulin promoter GFP reporter, at 5 µM, stronger effect = lower value
In the case of `O=C1Nc2ccc(Br)cc2C(c2ccccc2Cl)=NC1O` (stereo unspecified), the z-score is reported as -0.25 (inactive).
In the case of `CCCCCCn1c(O)c(C=NC2CCCCC2N)c(=O)[nH]c1=O` (stereo unspecified), the z-score is reported as -0.8 (inactive).
In the case of `O=C(O)c1cccc2nc3ccccc3nc12`, the z-score is reported as -0.32 (inactive).
With `Cc1cc2c(C(F)(F)F)cc(=O)oc2c2c1NCCC2` the z-score was 5.21 (inactive).
In the case of `CC1CCCC(C2(O)C(=O)Nc3ccccc32)C1=O` (stereo unspecified), the z-score is reported as 5.61 (inactive).
In the case of `COc1ccccc1CN1CCN(C(=O)COc2ccccc2)CC1`, the z-score is reported as -4.58 (active).
For `CCCCCn1c(=O)c(C(=O)Nc2nc3ccccc3[nH]2)c(O)c2ccccc21`, the z-score was -3.26 (active).
For `CN1C(=O)C(=Cc2ccc(N3CCCCC3)o2)C(=O)N(C)C1=S`, the z-score was 4.86 (inactive).
For `COc1ccc(Cl)cc1NC1=NCC(C)S1` (stereo unspecified), the z-score was -4.13 (active).
In the case of `c1ccc2c(NC3=NCCS3)cccc2c1`, the z-score is reported as -5.01 (active).
For `O=C(/C=C/c1ccccc1)NCCc1cnc[nH]1`, the z-score was -0.29 (inactive).
For `NC(=O)OCCSc1nnc(-c2cccc(C(N)=S)c2)o1`, the z-score was 1.36 (inactive).
For `CCCCCCn1c(O)c(C=Nc2ccccc2N2CCOCC2)c(=O)[nH]c1=S`, the z-score was 3.25 (inactive).
In the case of `Cn1c(=O)c2c(ncn2CCCl)n(C)c1=O`, the z-score is reported as 0.35 (inactive).
For `CC1=NCCc2c1[nH]c1ccccc21`, the z-score was -0.55 (inactive).
In the case of `COc1ccc(CC(=O)N2CCN(C)CC2)cc1`, the z-score is reported as 3.53 (inactive).
With `CCCCCCn1c(=O)c(C(=O)Nc2ccncc2)c(O)c2ccccc21` the z-score was -5.74 (active).
For `CN1C2CCC1CC(=NO)C2`, the z-score was 0.21 (inactive).
With `CNCCc1c[nH]c2ccccc12` the z-score was -0.16 (inactive).
In the case of `CCn1nc(/C=C/c2ccccc2)nc2c(=O)n(C)c(=O)nc1-2`, the z-score is reported as -4.69 (active).
In the case of `CN1CCN(c2ccc(/C=C3\C(=O)NC(=S)N(c4cccc(Br)c4)C3=O)o2)CC1`, the z-score is reported as 3.97 (inactive).
For `CN1CCN(c2nc(Cl)ncc2F)CC1`, the z-score was 4.91 (inactive).
For `CCC(=NCCc1c[nH]c2ccccc12)c1c(O)n(C)c(=O)n(C)c1=O`, the z-score was -5.98 (active).
For `Cc1ccc(Cn2nnnc2CN2CCC(n3nnc4cc(C(F)(F)F)ccc43)CC2)cc1`, the z-score was -3.36 (active).
With `CC(=O)OC(C)(C)/C=C/C(=O)[C@](C)(O)[C@H]1[C@H](O)C[C@@]2(C)[C@@H]3CC=C4[C@H](C[C@H](O)C(=O)C4(C)C)[C@]3(C)C(=O)C[C@]12C` the z-score was -4.32 (active).
With `CCCCCn1c(=O)c(C(=O)Nc2cnccn2)c(O)c2ccccc21` the z-score was -5.71 (active).
With `c1ccc2c(N3CCNCC3)nsc2c1` the z-score was 3.06 (inactive).
For `CC(C)[C@H]1C(=O)O[C@H](C(C)C)C(=O)N(C)[C@@H](C(C)C)C(=O)O[C@H](C(C)C)C(=O)N(C)[C@@H](C(C)C)C(=O)O[C@H](C(C)C)C(=O)N1C`, the z-score was -4.32 (active).
In the case of `CCC(=O)c1ccc(OC)c(OC)c1`, the z-score is reported as -0.74 (inactive).
With `O=C(/C=C/c1c[nH]c2ccccc12)c1c(O)n(CCc2ccccc2)c(=O)[nH]c1=O` the z-score was 16 (inactive).
With `CC(C)N1CCN(Cc2cccc([N+](=O)[O-])c2)CC1` the z-score was 2.53 (inactive).
With `CCCCn1c(O)c(C(=O)/C=C/c2c[nH]c3ccccc23)c(=O)[nH]c1=O` the z-score was 12.4 (inactive).
In the case of `CC(C)(C)c1nc(NCc2ccc3c(c2)OCO3)c2nnn(Cc3ccccc3Cl)c2n1`, the z-score is reported as 2.04 (inactive).
With `CCN(CC)c1ccc(/C=N/c2sc3c(c2C#N)C2CCN3CC2)c(O)c1` the z-score was 16.8 (inactive).
For `Cc1cc(C=C2C(=O)NC(=O)NC2=O)c(C)n1-c1ccncc1`, the z-score was 2.32 (inactive).
In the case of `CCCCc1ccc2[nH]cc(CCN)c2c1`, the z-score is reported as 3.13 (inactive).
With `Cc1cc([N+](=O)[O-])c2ccccc2[n+]1[O-]` the z-score was -6.12 (active).
With `N#Cc1ccccc1Cn1cc(C(=O)c2ccco2)c2ccccc21` the z-score was -6.56 (active).
For `O=c1cc(C(F)(F)F)c2cc3c4c(c2o1)CCCN4CCC3`, the z-score was 17.3 (inactive).
For `COc1ccc(OCC(=O)N2CCN(C3CCC(c4ccccc4)CC3)CC2)cc1` (stereo unspecified), the z-score was -4.73 (active).
For `CC(Cc1ccccc1)NC(=O)CN1CCCC1=O` (stereo unspecified), the z-score was -3.46 (active).
In the case of `O=[N+]([O-])c1ccc(NCc2ccccc2)c2nonc12`, the z-score is reported as 13.4 (inactive).
With `C=CCN1C(=O)/C(=C/c2ccc(N3CCOCC3)o2)C(=O)NC1=S` the z-score was 3.53 (inactive).
With `CN1CC=C2C(C#N)=C(N)C(C#N)(C#N)C(c3ccncc3)C2C1` (stereo unspecified) the z-score was 8.74 (inactive).
For `Oc1c(Cl)cc(Cl)cc1CN1CCN(Cc2ccccc2)CC1`, the z-score was 2.17 (inactive).
In the case of `O=C1NC(=O)N(c2ccc3c(c2)OCO3)C(=O)/C1=C/c1cccs1`, the z-score is reported as 1.66 (inactive).
For `CCc1ccccc1N1C(=O)/C(=C/c2ccc(N3CCN(C)CC3)o2)C(=O)NC1=S`, the z-score was 3.37 (inactive).
With `COc1ccc(-c2cc(-c3ccccc3)[n+](C)c(-c3ccccc3)c2)cc1` the z-score was -4.19 (active).
In the case of `O=c1[nH]c(=O)n(-c2ccc(F)cc2)c(O)c1C=Nc1ccccc1N1CCCC1`, the z-score is reported as 4.37 (inactive).
In the case of `Nc1cc2nc3ccccc3nc2cc1N`, the z-score is reported as 3.68 (inactive).
In the case of `CN1/C(=C\C=C2C(=O)NC(=S)NC2=O)C(C)(C)c2ccccc21`, the z-score is reported as 14.4 (inactive).
